In PubChem BioAssay (EPA / NIEHS) one finds outcome and AC50 data, which are given here for three compounds.

Each structure is given as a SMILES string. Values joined by “and” are separate entries in the source; they are usually repeats but may differ in a detail not shown here. Identical values can stand only once. Inconclusive results are not listed. More than one record can exist for a structure, and the calls need not agree. Active and inactive are the calls of the source. How the source made its calls, unless noted: active means hit-call score of the fitted dose curve at least 0.9, where 1 is the maximum; inactive means score below 0.9.

In assay [1] the target is Paired box protein Pax-6 (Homo sapiens) (UniProt P26367). As to the kind of experiment: ATG_Pax6_CIS: Attagene CIS-FACTORIAL HepG2 Assay for human Paired Box 6 (PAX6) (AID 2282956). The settings on record: HepG2 CIS-FACTORIAL PAX6 reporter transcription, RNA readout; actives raise or lower the signal. An outline of the steps:
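Multiplexed cis-reporter HepG2 system; 24 h treatment; reporter mRNA read by RT-PCR/CE fluorescence; bidirectional fit vs DMSO.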

The nature of assay [2]: ATG_PXRE_CIS: Attagene CIS-FACTORIAL HepG2 Assay for human Pregnane X Receptor Element (PXRE) (AID 2282957). To be noted: HepG2 Attagene CIS-FACTORIAL PXRE reporter, mRNA; actives raise or lower the signal. An outline of the steps:
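HepG2 cells transiently transfected with cis-regulated multiple reporter transcription units; endogenous factor activity measured as reporter mRNA 24 h after dosing. RT-PCR, fluorescent primer extension, HpaI digestion, capillary electrophoresis; bidirectional fit versus DMSO baseline.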

A short description of assay [3]: ATG_PPRE_CIS: Attagene CIS-FACTORIAL HepG2 Assay for human Peroxisome Proliferator-activated Response Element (PPRE) (AID 2282958). The settings on record: HepG2 PPRE cis-element reporter, Attagene transcription factor profiling; actives raise or lower the signal. Put shortly: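 In this cell-based multiplex, a PPRE cis element drives a reporter sequence in transiently transfected HepG2 cells. Following 24 h treatment, labeled cDNA amplicons are sized and quantified by capillary electrophoresis, with DMSO defining baseline.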

Assay [4] is described as follows: ATG_RORE_CIS: Attagene CIS-FACTORIAL HepG2 Assay for human RAR-related Orphan Receptor Element (RORE) (AID 2282959). The settings on record: HepG2 Attagene cis-factorial RORE reporter, mRNA; actives raise or lower the signal. Put shortly: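 Endogenous factor activity at a cis response element is read as reporter transcript levels in HepG2 cells, 24 h post-dose. Transcripts are quantified by RT-PCR with capillary electrophoresis, and data fitted in both directions against DMSO.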

Assay [5] is described as follows: ATG_Sox_CIS: Attagene CIS-FACTORIAL HepG2 Assay for human SRY-box transcription factor (SOX) (AID 2282960). To be noted: HepG2 Attagene cis-factorial SOX reporter, mRNA; actives raise or lower the signal. An outline of the steps:
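Measures mRNA induction of a SOX1-associated reporter in HepG2 after 24 h dosing. Fluorescently labelled RT-PCR fragments are separated by capillary electrophoresis, and gain or loss relative to DMSO control is fitted.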

Assay [6] deals with Transcription factor Sp1 (Homo sapiens) (UniProt P08047). Put plainly: ATG_Sp1_CIS: Attagene CIS-FACTORIAL HepG2 Assay for human Specificity Protein 1 (Sp1) (AID 2282961). To be noted: HepG2 Sp1 cis-reporter transcription, actives raise or lower the signal. Put shortly: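 Cells: HepG2, transiently transfected with cis-regulated multiplexed reporters. Exposure: 24 h. Detection: reporter transcripts amplified, fluorescently labeled, restriction-digested and sized by capillary electrophoresis. Analysis: bidirectional fit relative to DMSO.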

Assay [7] can be described thus: ATG_SREBP_CIS: Attagene CIS-FACTORIAL HepG2 Assay for human Sterol Regulatory Element Binding (SREBP) (AID 2282962). To be noted: HepG2 Attagene cis-factorial SREBP reporter, mRNA; actives raise or lower the signal. An outline of the steps:
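mRNA induction of transfected cis-promoter reporters in HepG2 cells, 24 h post-dose. Detection: RT-PCR with 6-FAM-labelled products, HpaI digest, capillary electrophoresis. DMSO served as negative control and baseline.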

Assay [8] addresses Signal transducer and activator of transcription 3 (Homo sapiens) (UniProt P40763). Put plainly: ATG_STAT3_CIS: Attagene CIS-FACTORIAL HepG2 Assay for human Signal Transducer and Activator of Transcription 3 (STAT3) (AID 2282963). To be noted: HepG2, Attagene cis-factorial STAT3 reporter transcription; actives raise or lower the signal. An outline of the steps:
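Endogenous STAT3-responsive cis-element activity was read in transiently transfected HepG2 cells after 24 h treatment. Reporter transcripts were quantified via RT-PCR and capillary electrophoresis, with DMSO as negative control and bidirectional curve fitting.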

Assay [9] in a line: ATG_TA_CIS: Attagene CIS-FACTORIAL HepG2 Assay for human TA Basal Promoter (AID 2282964). The settings on record: HepG2 Attagene CIS-factorial TA basal promoter reporter; actives raise or lower the signal. An outline of the steps: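 Steps: transfect HepG2 with MRTUs; dose 24 h; isolate RNA, DNase-treat, reverse-transcribe; PCR and FAM-label reporter cDNA; digest with HpaI 2h at 37 C; run capillary electrophoresis. Activity fitted both directions against DMSO.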

Assay [10] in a line: ATG_TCF_b_cat_CIS: Attagene CIS-FACTORIAL HepG2 Assay for human T-Cell-Factor with beta-catenin (TCF/b-cat) (AID 2282965). The settings on record: HepG2 TCF/beta-catenin cis-reporter transcription, actives raise or lower the signal. Put shortly:
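Endogenous TCF/LEF activity read as reporter transcript level via RT-PCR and capillary electrophoresis fluorescence in transfected HepG2, 24 h exposure; gain or loss of signal fitted against DMSO controls.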

Assay [11] can be described thus: ATG_TAL_CIS: Attagene CIS-FACTORIAL HepG2 Assay for human TAL Basal Promoter (AID 2282966).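 Further: background control endpoint measuring basal TAL promoter reporter mRNA not a specific factor.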 To be noted: HepG2 Attagene cis-factorial TAL promoter reporter; actives raise or lower the signal. An outline of the steps: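 HepG2 cells were transiently transfected with promoter-driven multiplexed reporter units and dosed for 24 h. Reporter mRNA was measured by RT-PCR with capillary electrophoresis fluorescence; bidirectional fits used DMSO as baseline, serving as a background control.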

Assay [12] in a line: ATG_TGFb_CIS: Attagene CIS-FACTORIAL HepG2 Assay for human Transforming Growth Factor (TGF) (AID 2282967). The settings on record: HepG2 Attagene CIS TGFb reporter, mRNA transcription; actives raise or lower the signal. An outline of the steps: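 Cells were dosed for 24 hours, after which total RNA was reverse-transcribed and reporter sequences amplified, labeled and sized by capillary electrophoresis. Activity was fitted in both directions against DMSO.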

Assay [13] can be described thus: ATG_VDRE_CIS: Attagene CIS-FACTORIAL HepG2 Assay for human Vitamin D Receptor Element (VDRE) (AID 2282968). To be noted: HepG2 VDRE cis-reporter transcription, actives raise or lower the signal. An outline of the steps:
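Reporter mRNA induction, quantified by capillary electrophoresis of fluorescently labelled RT-PCR products, was read 24 h after dosing HepG2 cells carrying transiently transfected cis-regulated reporter units; gain or loss relative to DMSO.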

Assay [14] has as its target Nuclear receptor subfamily 1 group I member 3 (Homo sapiens) (UniProt Q14994). As to the kind of experiment: ATG_CAR_TRANS: Attagene TRANS-FACTORIAL HepG2 Assay for human Constitutive Androstane Receptor (CAR) (AID 2282969; active means hit-call score of the fitted dose curve at least 0.9, where 1 is the maximum;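 further: activators raise reporter mRNA above DMSO so AC50 marks induction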). The settings on record: HepG2 Attagene TRANS-FACTORIAL CAR reporter. Put shortly: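 Readout is reporter mRNA induction, quantified by fluorescent primer extension and capillary electrophoresis after RT-PCR. Cells were HepG2 transiently carrying chimeric NR-Gal4 constructs with GAL4-UAS reporters, treated for 24 h; activity scored upward from DMSO.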

Assay [15] in a line: ATG_M_19_TRANS: Attagene TRANS-FACTORIAL HepG2 Assay for M19 Transcription Factor (Internal Marker) (AID 2282974; active means hit-call score of the fitted dose curve at least 0.9, where 1 is the maximum). The settings on record: HepG2 Attagene TRANS-FACTORIAL M19 internal marker reporter. Put shortly: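 Reporter mRNA induction was measured in transfected HepG2 cells 24 h after dosing. Endpoint fitted upward relative to DMSO and serves as a background control within the multiplexed TRANS panel.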

Assay [16] is described as follows: ATG_GAL4_TRANS: Attagene TRANS-FACTORIAL HepG2 Assay for GAL4 (Internal Marker) (AID 2282976; active means hit-call score of the fitted dose curve at least 0.9, where 1 is the maximum). To be noted: HepG2 Attagene TRANS GAL4 internal marker reporter. An outline of the steps:
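HepG2 cells transiently transfected with multiplexed GAL4-UAS reporter constructs were dosed for 24 h. Reporter mRNA was measured by RT-PCR, 6-FAM primer extension, HpaI digestion and capillary electrophoresis, and gain of signal was fitted relative to DMSO.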

In assay [17] the target is Estrogen receptor (Homo sapiens) (UniProt P03372). Put plainly: ATG_ERa_TRANS: Attagene TRANS-FACTORIAL HepG2 Assay for human Estrogen Receptor alpha (ERa) (AID 2282970; active means hit-call score of the fitted dose curve at least 0.9, where 1 is the maximum). The settings on record: HepG2 Attagene TRANS ERa GAL4 reporter, mRNA. An outline of the steps: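 HepG2 cells transiently transfected with multiplexed GAL4-UAS reporter units; ERa activity read via exogenous chimeric NR-Gal4 protein. After 24 hour compound exposure, reporter mRNA measured by RT-PCR with 6-FAM labelling and capillary electrophoresis; gain-of-signal fitted relative to DMSO.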

Assay [18] has as its target X-box-binding protein 1 (Homo sapiens) (UniProt P17861). Put plainly: ATG_Xbp1_CIS: Attagene CIS-FACTORIAL HepG2 Assay for human X-box Binding Protein 1 (XBP1) (AID 2282972). The settings on record: HepG2 XBP1 cis-element reporter, Attagene multiplex; actives raise or lower the signal. An outline of the steps:
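Fluorescence-labelled cDNA fragments from reporter transcripts, separated by capillary electrophoresis, give the signal. Source: HepG2 cells transfected with promoter-driven reporter units, harvested 24 h post-dose. DMSO served as reference for bidirectional curve fitting.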

The target of assay [19] is Estrogen-related receptor gamma (Homo sapiens) (UniProt P62508). As to the kind of experiment: ATG_ERRg_TRANS: Attagene TRANS-FACTORIAL HepG2 Assay for human Estrogen-Related Receptor gamma (ERRg) (AID 2282977; active means hit-call score of the fitted dose curve at least 0.9, where 1 is the maximum;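 further: hits increase reporter signal over DMSO so potencies reflect activators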). To be noted: HepG2 Attagene TRANS reporter, ERRg transactivation. An outline of the steps: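 Transfect HepG2 with multiple GAL4-UAS reporter transcription units; dose chemicals 24 h; isolate RNA, reverse-transcribe with oligo(dT), PCR-amplify, label with 6-FAM, digest with HpaI; size fragments by capillary electrophoresis. DMSO serves as negative control.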
Chain of Estrogen-related receptor gamma (Homo sapiens) (P62508 whole entry, looked up, the tested form may be a part): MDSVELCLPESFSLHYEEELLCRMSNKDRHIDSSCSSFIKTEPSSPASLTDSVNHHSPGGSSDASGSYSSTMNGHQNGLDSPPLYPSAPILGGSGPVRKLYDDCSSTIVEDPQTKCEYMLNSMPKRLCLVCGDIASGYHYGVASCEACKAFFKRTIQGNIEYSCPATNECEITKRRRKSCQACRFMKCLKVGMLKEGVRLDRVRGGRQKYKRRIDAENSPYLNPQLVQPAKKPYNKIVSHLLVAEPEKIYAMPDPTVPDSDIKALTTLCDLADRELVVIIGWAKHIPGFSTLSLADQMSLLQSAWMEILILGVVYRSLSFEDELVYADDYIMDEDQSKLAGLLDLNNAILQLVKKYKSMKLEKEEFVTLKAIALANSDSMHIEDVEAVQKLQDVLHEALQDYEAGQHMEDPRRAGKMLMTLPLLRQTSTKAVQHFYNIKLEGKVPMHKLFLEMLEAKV

Chain of X-box-binding protein 1 (Homo sapiens) (P17861 whole entry, looked up, the tested form may be a part): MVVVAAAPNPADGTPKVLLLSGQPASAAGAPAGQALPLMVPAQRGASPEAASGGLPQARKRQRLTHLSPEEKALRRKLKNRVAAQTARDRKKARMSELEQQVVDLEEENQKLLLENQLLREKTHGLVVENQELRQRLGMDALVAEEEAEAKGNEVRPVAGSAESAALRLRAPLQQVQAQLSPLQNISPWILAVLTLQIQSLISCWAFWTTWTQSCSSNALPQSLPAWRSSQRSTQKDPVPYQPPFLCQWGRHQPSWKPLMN
Chain of Nuclear receptor subfamily 1 group I member 3 (Homo sapiens) (Q14994 whole entry, looked up, the tested form may be a part): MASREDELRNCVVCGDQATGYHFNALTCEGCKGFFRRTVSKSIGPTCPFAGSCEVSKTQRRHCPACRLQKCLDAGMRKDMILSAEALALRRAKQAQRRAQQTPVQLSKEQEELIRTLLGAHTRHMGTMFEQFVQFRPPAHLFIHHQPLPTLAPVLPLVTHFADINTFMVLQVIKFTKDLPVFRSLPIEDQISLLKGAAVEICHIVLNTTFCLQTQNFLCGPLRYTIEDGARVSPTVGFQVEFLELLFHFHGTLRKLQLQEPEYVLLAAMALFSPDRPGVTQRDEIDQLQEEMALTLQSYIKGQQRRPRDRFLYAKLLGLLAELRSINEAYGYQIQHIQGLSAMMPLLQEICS
Chain of Signal transducer and activator of transcription 3 (Homo sapiens) (P40763 whole entry, looked up): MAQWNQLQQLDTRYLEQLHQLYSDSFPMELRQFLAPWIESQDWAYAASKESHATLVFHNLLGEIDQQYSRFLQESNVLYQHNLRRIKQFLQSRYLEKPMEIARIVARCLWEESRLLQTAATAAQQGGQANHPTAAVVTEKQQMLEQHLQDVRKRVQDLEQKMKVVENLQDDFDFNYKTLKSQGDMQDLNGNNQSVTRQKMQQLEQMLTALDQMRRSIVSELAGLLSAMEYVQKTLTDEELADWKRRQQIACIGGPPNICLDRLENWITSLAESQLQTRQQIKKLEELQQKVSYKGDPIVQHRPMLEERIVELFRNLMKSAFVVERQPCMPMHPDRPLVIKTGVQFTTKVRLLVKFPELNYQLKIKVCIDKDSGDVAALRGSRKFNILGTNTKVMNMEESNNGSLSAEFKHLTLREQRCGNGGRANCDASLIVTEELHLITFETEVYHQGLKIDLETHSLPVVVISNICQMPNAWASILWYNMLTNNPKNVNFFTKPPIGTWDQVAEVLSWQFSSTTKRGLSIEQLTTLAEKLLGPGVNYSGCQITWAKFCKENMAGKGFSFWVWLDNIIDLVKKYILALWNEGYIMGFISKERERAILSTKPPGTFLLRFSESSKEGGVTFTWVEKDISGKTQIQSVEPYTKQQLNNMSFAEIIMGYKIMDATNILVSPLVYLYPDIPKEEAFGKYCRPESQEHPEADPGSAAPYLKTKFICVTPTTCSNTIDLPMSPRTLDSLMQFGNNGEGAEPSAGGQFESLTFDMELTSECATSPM
Chain of Transcription factor Sp1 (Homo sapiens) (P08047 whole entry, looked up): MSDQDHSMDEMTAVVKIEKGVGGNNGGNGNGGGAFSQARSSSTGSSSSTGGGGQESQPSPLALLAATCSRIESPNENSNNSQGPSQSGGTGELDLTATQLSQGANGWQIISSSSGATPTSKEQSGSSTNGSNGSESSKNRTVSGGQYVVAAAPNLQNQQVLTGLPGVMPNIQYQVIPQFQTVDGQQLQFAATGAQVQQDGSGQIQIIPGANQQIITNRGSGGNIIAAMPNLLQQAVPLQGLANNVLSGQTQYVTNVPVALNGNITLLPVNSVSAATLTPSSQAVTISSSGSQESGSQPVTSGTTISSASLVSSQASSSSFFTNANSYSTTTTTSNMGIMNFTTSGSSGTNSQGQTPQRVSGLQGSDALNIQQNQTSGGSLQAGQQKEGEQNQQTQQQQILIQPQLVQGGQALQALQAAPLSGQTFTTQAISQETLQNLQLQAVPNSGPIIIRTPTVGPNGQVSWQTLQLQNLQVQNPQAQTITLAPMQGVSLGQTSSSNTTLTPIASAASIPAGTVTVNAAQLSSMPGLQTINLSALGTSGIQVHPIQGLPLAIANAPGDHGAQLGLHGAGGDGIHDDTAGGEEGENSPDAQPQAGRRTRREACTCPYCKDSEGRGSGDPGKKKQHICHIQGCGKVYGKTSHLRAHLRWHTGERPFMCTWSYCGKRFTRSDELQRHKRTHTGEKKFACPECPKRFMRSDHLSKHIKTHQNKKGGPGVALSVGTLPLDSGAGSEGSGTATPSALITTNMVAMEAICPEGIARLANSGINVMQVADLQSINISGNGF
Chain of Paired box protein Pax-6 (Homo sapiens) (P26367 whole entry, looked up): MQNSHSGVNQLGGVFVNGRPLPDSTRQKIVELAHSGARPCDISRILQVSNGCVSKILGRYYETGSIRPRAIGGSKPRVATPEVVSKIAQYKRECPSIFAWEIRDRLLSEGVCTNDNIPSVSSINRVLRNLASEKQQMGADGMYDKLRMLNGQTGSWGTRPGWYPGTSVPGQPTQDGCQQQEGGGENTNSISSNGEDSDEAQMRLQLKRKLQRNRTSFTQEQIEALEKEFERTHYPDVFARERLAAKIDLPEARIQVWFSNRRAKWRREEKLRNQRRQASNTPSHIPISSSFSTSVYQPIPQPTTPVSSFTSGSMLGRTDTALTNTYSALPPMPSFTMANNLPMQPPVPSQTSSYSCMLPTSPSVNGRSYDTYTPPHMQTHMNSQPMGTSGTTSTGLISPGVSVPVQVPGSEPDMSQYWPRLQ
Chain of Estrogen receptor (Homo sapiens) (P03372 whole entry, looked up, the tested form may be a part): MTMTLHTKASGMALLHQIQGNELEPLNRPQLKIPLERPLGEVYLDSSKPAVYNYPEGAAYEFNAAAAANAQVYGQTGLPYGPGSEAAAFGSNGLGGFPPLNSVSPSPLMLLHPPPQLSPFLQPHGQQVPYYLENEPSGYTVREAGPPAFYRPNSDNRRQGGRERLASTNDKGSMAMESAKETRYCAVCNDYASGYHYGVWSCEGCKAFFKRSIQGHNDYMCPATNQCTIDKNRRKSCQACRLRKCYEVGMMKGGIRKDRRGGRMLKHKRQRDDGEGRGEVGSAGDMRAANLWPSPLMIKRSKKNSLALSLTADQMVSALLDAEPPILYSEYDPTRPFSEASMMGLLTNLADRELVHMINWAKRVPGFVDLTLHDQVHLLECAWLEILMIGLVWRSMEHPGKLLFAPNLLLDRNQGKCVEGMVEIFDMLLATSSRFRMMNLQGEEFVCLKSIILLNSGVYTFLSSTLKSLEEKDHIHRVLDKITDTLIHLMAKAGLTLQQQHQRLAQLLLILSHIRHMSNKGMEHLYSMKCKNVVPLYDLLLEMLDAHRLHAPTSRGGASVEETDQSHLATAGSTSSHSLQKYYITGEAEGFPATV

Consider `O=c1c(-c2ccc(O)cc2)coc2cc(O)cc(O)c12`, for which the call in assay [1], in assay [2], in assay [3], in assay [4], in assay [5] and in assay [6] was inactive. Further, the outcome in [8], in assay [9], in assay [10], in assay [11], in [12] and in assay [13] was inactive. Also, the outcome in assay [14], in assay [15] and in [16] was inactive. Further, the AC50 was 27.9 µM (active) in assay [2]; 14.7 µM (active) and 66.3 µM (active) and 50 µM (active) in [3]; 58.4 µM (active) and 80.7 µM (active) in [6]; 28.2 µM (active) [middle of 4 runs] in assay [7]; 77.3 µM (active) and 100 µM (active) and 27 µM (active) in assay [11]; 61.3 µM (active) in assay [13].
`CCN(CC)C(=O)c1cc(S(=O)(=O)Cc2ccccc2)c(N2CCC(c3ccccc3)CC2)cc1N(CC)CCN(C)C`: the outcome in assay [1], in [3], in [4], in assay [5], in [6] and in assay [8] was inactive. Moreover, the result in [9], in assay [10], in [11], in assay [12], in [13] and in assay [14] was inactive. Besides, the call in assay [17], in assay [18] and in assay [19] was inactive. Besides, the AC50 in assay [2] was 0.126 µM (active); in assay [7] it was 926 nM (active).
Consider `O=C1O[C@H]([C@@H](O)CO)C(O)=C1O`, for which the call in assay [1], in assay [3], in [4], in assay [5], in assay [6] and in assay [7] was inactive. In addition, the compound was classed as inactive in assay [8], in [9], in [10], in assay [11], in assay [12] and in [18]. For the same compound, the compound was classed as inactive in assay [15] and in [16]. The AC50 in [2] is 184 µM (active) and 54.4 µM (active).

By AC50 is commonly meant the concentration at which the activity in the assay is half-maximal.
